HIF-2a inh: inhibitors of HIF-2a | 786-0 RCC cells HIF-2a reporter, luciferase luminescence, overnight | inhibition, % at 18.8 µM | AID 624352 | actives 0.72% (n = 360,000);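 active = inhibition of the luminescence signal of 40% or more relative to plate controls, in a single-dose primary screen at 18.75 µM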
KKLEB tox: CF airway cell cytotoxicity counter-screen | activity change (cytotoxicity), % at 5 µM | actives 0.36% (n = 360,000) | AID 602141 | KKLEB CF airway cells viability, ATPlite luminescence, overnight; stronger effect = lower value; cells stimulated with P. aeruginosa culture filtrate;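 active = corrected activity change at or below -50% at 5 µM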
CF NFkB block: cystic fibrosis NF-kB activation inhibition. KKLEB NF-kB-GFP reporter, PAF-induced, GFP fluorescence overnight. inhibition, % at 5 µM. actives 0.86% (n = 360,000);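 active = at least 50% inhibition at 5 µM, scaled per plate between neutral and stimulator controls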;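 note: PAF is a Pseudomonas aeruginosa culture filtrate used as stimulus; plate controls were PAF-stimulated DMSO wells for no effect and unstimulated DMSO wells for full effect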
ABHD5-PLIN5 inh: ABHD5-PLIN5 protein interaction inhibition; Split G. princeps luciferase complementation, luminescence, 4 h; inhibition, % at 4 µM; actives 0.78% (n = 360,000); AID 602281;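 active = inhibition above the mean inhibition across every tested compound plus 3 SD, cut at about 22% in these data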;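 note: 0% = DMSO only wells and the 100% control is not disclosed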
Mdm2-MdmX inh: human Mdm2/MdmX binding inhibition | inhibition, % at 8 µM | actives 3% (n = 330,000) | O15151+Q00987 | SaOS-2 split-luciferase Mdm2/MdmX complementation, luminescence;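 active = inhibition of at least 50% at 8 µM in the primary screen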
Peg3 promoter: inhibitors of Peg3 promoter. inhibition, % at 20 µM. HeLa PEG-Prom luciferase reporter, luminescence, overnight. actives 1.7% (n = 360,000). AID 588405;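 active = inhibition of at least 50% at 20 µM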
* hit, by the source's call; · = no result shown. An excerpt weighted towards active compounds, which were near 4.6% of everything screened.

SMILES | HIF-2a inh | KKLEB tox | CF NFkB block | ABHD5-PLIN5 inh | Mdm2-MdmX inh | Peg3 promoter
O=C(OCC(=O)N1CCN(c2ccccc2)CC1)c1cc(F)c(F)cc1Cl | 8 | 7 | -2 | -10 | · | 1
CCC(C)Sc1ccc(-c2nc3cnccn3c2NC2CCCCC2)cc1 (stereo not drawn) | -97 | -3 | 1 | -7 | 15 | 91*
O=C(Nc1ccc(NC(=O)c2ccc3c(c2)OCCO3)cc1)c1ccccc1 | -33 | -4 | 5 | -2 | 5 | 100*
COc1ccc(CCNC(=O)COC(=O)/C=C/c2ccc(OCC#N)c(OC)c2)cc1OC | 34 | -1 | 16 | 2 | 7 | 3
C/C(=N\Nc1ccc(F)cc1)c1ccc(N2CCOCC2)c(F)c1 | -23 | 2 | -6 | -12 | -3 | -13
CNC(=O)CC1C(=O)N(c2ccc(OC)cc2)C(=S)N1NC(=O)c1cccc(F)c1 (stereo not drawn) | 2 | -4 | 6 | 8 | -30 | 69*
O=C1C=C(Nc2ccccc2)C(=O)c2ccccc21 | -164 | -8 | 60* | -5 | -70 | -189
Cc1n[nH]c(=S)n1/N=C/c1c(O)ccc2ccccc12 | 14 | 0 | 3 | 0 | 7 | 57*
Cc1c(C(=O)Nc2ccccc2N2CCN(C)CC2)oc2ccc(F)cc12 | -15 | -14 | -10 | 22* | 33 | 22
CCc1ccc2oc(C(=O)NC3CCS(=O)(=O)C3)cc(=O)c2c1 (stereo not drawn) | -6 | -6 | 12 | -9 | -8 | 7
CCN(Cc1ccccc1)C(=O)c1nn(-c2ccc(OC)cc2)c(=O)c2c1c1ccccc1n2C | 20 | -6 | 11 | 1 | 0 | 68*
Nc1nc(=S)c2[nH]cnc2[nH]1 | 13 | -6 | 2 | -3 | 45 | 63*
C[C@@H]1CCCCO[C@H](CN(C)Cc2ccc(C(F)(F)F)cc2)[C@@H](C)CN([C@H](C)CO)C(=O)c2cc(NS(=O)(=O)c3cn(C)cn3)ccc2O1 | 12 | -2 | 5 | -1 | · | 6
CCN(CC)CCn1c(=N)n(CC(=O)c2ccc(Br)s2)c2ccccc21 | 8 | -11 | 9 | 10 | 49 | 80*
CN(C)CCOc1ccc2c(c1)C(=O)C(=Cc1ncc([N+](=O)[O-])n1C)C2 | 21 | -16 | -64 | 2 | · | 103*
Cc1nnc(SCc2cnc(-c3ccc(C(C)C)cc3)s2)n1C | -51 | -65* | -8 | 10 | -26 | -98
NC(c1csc(Nc2nncc3ccccc23)n1)c1ccccc1Cl (stereo not drawn) | 6 | -18 | 12 | -4 | · | 15
O=C(O)CCCN1C(=O)/C(=C\c2ccco2)SC1=S | 55* | 0 | 4 | 0 | · | 24
Cc1cc(C)n2c(Nc3ccc4c(c3)OCCO4)c(-c3ccccn3)nc2n1 | -30 | · | · | -5 | · | ·
CC(=O)Nc1cccc(NC(=O)Cc2cccs2)c1 | 9 | 1 | 10 | 7 | 17 | 16
Cc1c(C)n(Cc2ccc(F)cc2)c2ccc(C(=O)NCCN3CCOCC3)cc12 | 3 | 0 | 3 | 7 | 27 | -9
